Screens: PubChem BioAssay, National Center for Advancing Translational Sciences (NCATS)
Most compounds without a hit are left out; they make up all but 7.3% or so of the library.
HCMV antiviral = qHTS Assay for inhibitors of the human cytomegalovirus (HCMV); HFF cells, HCMV-luciferase reporter, 72 h; stronger effect = lower value; activity change, negative = inhibition, % at 57.5 µM; 4.5% of 410,000 active; in the data active = activity change below about -60%; inconclusive = no clear call, values can overlap the other calls; inactive = above about -39%
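Human foreskin fibroblasts infected with luciferase-reporter HCMV at MOI 1 PFU/cell, compounds at two doses. Luciferase measured 72 h post infection; normalized to buffer-only basal and Salinomycin (10uM) controls.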
AmpC no deterg = qHTS Inhibitors of AmpC Beta-Lactamase (assay without detergent) | P00811 | Potency, µM (doses to about 57.1 µM), actives largely listed as inhibitors | AID 485341, 2010 | AmpC nitrocefin hydrolysis, absorbance 480 nm, 0.0001% Triton | 0.52% of 330,000 active; note: nearly all actives have a fitted effect of over 20% in size
Target sequence (P00811 whole entry, looked up): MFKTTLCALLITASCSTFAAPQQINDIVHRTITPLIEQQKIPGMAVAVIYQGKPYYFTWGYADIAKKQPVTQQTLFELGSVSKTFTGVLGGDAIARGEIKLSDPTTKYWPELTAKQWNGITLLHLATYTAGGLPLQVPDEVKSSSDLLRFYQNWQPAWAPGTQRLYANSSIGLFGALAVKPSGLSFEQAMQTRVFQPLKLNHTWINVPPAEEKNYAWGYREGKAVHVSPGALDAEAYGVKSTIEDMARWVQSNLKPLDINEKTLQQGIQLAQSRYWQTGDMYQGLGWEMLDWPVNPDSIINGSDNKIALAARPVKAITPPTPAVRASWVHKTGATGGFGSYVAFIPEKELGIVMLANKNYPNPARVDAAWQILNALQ
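20 mM phosphate pH 7.0 + 0.01% (detergent screen) or 0.0001% Triton X-100; 5.3 nM AmpC reagent; cpd preinc 15 min RT; nitrocefin (800 uM stock) to start; A480 q20 s × 4 min; Activity was normalised to no-enzyme and no-compound control wells.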
HCV inhibitor = qHTS Assay for Inhibitors of Hepatitis C Virus (HCV); Huh7.5.1 HCVcc-Cre infection, luciferase reporter, 44 h; Potency, µM (titrated, usually from 41.8 µM), hits mostly inhibitors; 3.4% of 340,000 active; AID 651820, 2012
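Compounds are dispensed onto cells plated 4 h earlier at 1,000 per well, with HCVcc-Cre virus (about 0.5 moi) added next. Following 44 h of culture, luminescent signal is measured for 15 sec after 15 min with substrate at room temperature.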
AmpC inh detg = qHTS Inhibitors of AmpC Beta-Lactamase (assay with detergent); P00811; AmpC hydrolysis of nitrocefin, absorbance 480 nm, 0.01% Triton; Potency, µM (series often up to 114 µM), actives largely listed as inhibitors; 0.041% of 370,000 active; note: nearly all actives have a fitted effect of over 25% in size
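20 mM phosphate pH 7.0 + 0.01% (detergent screen) or 0.0001% Triton X-100; 5.3 nM AmpC reagent; cpd preinc 15 min RT; nitrocefin (800 uM stock) to start; A480 q20 s × 4 min; Activity was normalised to no-enzyme and no-compound control wells.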
FMDV antiviral = High Throughput Screening for Foot and Mouth Disease Virus Antivirals | Potency, µM (series often up to 57.9 µM), usual class: inhibitors | 1.2% of 410,000 active | AID 1159524, 2015 | FMDV antiviral cell-based qHTS; calls by dose curve; tested in HEK293T cells; note: read-out not given here; nearly all actives have a fitted effect of over 45% in size
Numbers stand for hits; n = inactive; u = inconclusive; x = no result given; ! = not confirmed by another sample. Unless noted, calls come from the whole dose curve; as a rule, active = well fitted curve in the direction sought with a large enough effect; inconclusive = small, poorly fitted or top-dose-only effect, or another doubt; inactive = no such curve, though single readings can be large; an effect the other way counts as inactive or inconclusive.

SMILES	HCMV antiviral	AmpC no deterg	HCV inhibitor	AmpC inh detg	FMDV antiviral
O=C(c1cccc(F)c1F)N1CCOc2ccc(CN3CCN(Cc4ccccn4)CC3)cc2C1	x	x	x	x	n
CN=C1SC(C(=O)Nc2ccccc2Cl)CC(=O)N1c1ccc(OC(F)(F)Cl)cc1 (stereo not drawn)	n	n	n	n	n
CC1(C)CC(=O)C(C(c2ccc(F)cc2)C2C(=O)CC(C)(C)CC2=O)C(=O)C1	n	n	n	n	n
CCC1OC23CCCCC2C(C#N)(C(=N)O3)C1(C#N)C#N (stereo not drawn)	u	n	n	n	14µM
COc1cc(S(=O)(=O)NCc2ccc3c(c2)OCO3)ccc1F	u	n	n	n	n
CN(Cc1ccco1)C(=O)c1cc(NC(=O)C2CCC2)c2c(c1)nc(-c1ccncc1)n2C	x	x	x	x	n
Cc1ccc(S(=O)(=O)Nc2cccc(CP(=O)(c3ccccc3)c3ccccc3)c2)cc1	n	n	n	n	n
N#C/C(=C\c1cccc2ccccc12)c1nn(-c2ccccc2)c(N)c1C#N	x	x	n	x	x
O=C(CCCN1C(=O)/C(=C/c2ccc(F)cc2)SC1=S)NCCCn1ccnc1	-67	n	n	n	n
Cc1ccc(NC(=O)CN(C)C(=O)Cn2ncc(Cl)c(Cl)c2=O)cc1	-99.9	n	3.16µM	n	n
COc1cc(/C=C/C(=O)c2c(O)n(CCc3ccccc3)c(=O)[nH]c2=O)ccc1O	-97	n	n	n	n
O=C(/C=C/c1ccc(OCCCF)cc1)N1CCOCC1	n	n	n	n	n
COC(=O)[C@]1(C)N[C@H](CN(C)C(=O)Nc2ccc(Cl)cc2)[C@@H]2C(=O)N(C)C(=O)[C@@H]21	n	n	n	x	n
CNC(=O)Nc1ccccc1F	n	n	n	n	n
Cc1sc(NC(=S)NC(=O)CCc2ccccc2)c(C(N)=O)c1C	-83	n	u	u	n
CCOC(=O)N1CCN(Cc2ccc3c(c2)CN(C(=O)c2ccc4ncccc4c2)CCO3)CC1	x	x	x	x	28µM
O=C(c1ccco1)N1CCN(/C(=N/S(=O)(=O)c2cccs2)c2ccccc2Cl)CC1	n	7.1µM	n	n	n
COc1ccc(NC(=O)CSc2ccc(-c3cccs3)nn2)cc1	n	x	x	n	u
CC(C)COc1ccc(CN=C(N)N=C(N)N)cc1Cl	-76.5	n	u	n	u
Cc1cc(=O)n2nc(N3CCC(C(=O)Nc4ccc(C)c(Cl)c4)CC3)sc2n1	n	x	x	n	n
COC(=O)c1c(C)nn(-c2ccc(F)c(Cl)c2)c1-c1cc(C)on1	n	n	8.9µM	n	u
Cc1ccc2nc(-c3cccc(-c4cccc(Cl)c4)c3)c(NCc3ccccc3)n2c1	n	n	n	u	35.5µM
COc1cccc(CNC(=O)[C@H]2CCCN2C(=O)[C@H]2CCCN2C(=O)c2ccc(OC(F)(F)F)cc2)c1	n	x	x	x	x
N/C(=N\OC(=O)c1cccc(Br)c1)c1ccccn1	n	n	n	n	n
O=C(NCc1ccccc1Cl)c1ccc(-n2cnc3cccnc32)cc1	-93.7	x	x	n	n
SMILES	HCMV antiviral	AmpC no deterg	HCV inhibitor	AmpC inh detg	FMDV antiviral
O=C(CSCc1ccc(Cl)cc1)Nc1ccc(-c2nnc(-c3ccccc3)o2)cc1	n	n	7.08µM	n	n
Cc1onc(-c2ccccc2Cl)c1C(=O)Nc1ccccc1C(N)=O	n	n	n	n	11µM
O=C(C1CCN(c2ncnc3c2nc2n3CCCCC2)CC1)N1CCN(c2ccc(Cl)cc2)CC1	u	x	x	n	n
COc1ccccc1C(=O)COC(=O)C1CCN(S(=O)(=O)c2ccc(C)c(C)c2)CC1	n	n	n	n	n
CCOC(=O)c1ccc2c(c1)sc1nc(-c3ccc(OCC)cc3)cn12	x	x	x	n	n
c1cc(Nc2ncnc3sc4c(c23)CCC4)ccn1	-63	n	n	n	n
O=c1ccc(S(=O)(=O)N2CCCC2)cn1Cc1ccc(Cl)cc1Cl	n	n	6.3µM	u	u
Cc1ccc(Cl)cc1N1CCN(c2ncnc3onc(C)c23)CC1	n	x	x	n	u
COC(=O)c1[nH]c2ccc(Br)cc2c1NC(=O)CN1CCN(C2CCCCC2)CC1	n	n	11.2µM	n	31.6µM
